From PubChem BioAssay (Tox21) come the findings set out here.

Values without a mark were called inactive. Records with an inconclusive call do not appear. Active and inactive are the calls of the source. Unless noted, the call rests on the fitted dose curve; in most records, active means well fitted curve in the direction sought with a large enough effect in the repeat runs; inconclusive means weak or mixed curves; inactive means no such curve, though single readings can be large; an effect the other way counts as inactive or inconclusive.

Test [1] addresses Progesterone receptor (Homo sapiens) (UniProt P06401). In words: qHTS assay to identify small molecule agonists of the progesterone receptor (PR) signaling pathway (AID 1346784; calls by dose curve; further: nearly all actives have a fitted effect of over 30% in size). Put shortly:
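Compounds were tested for PR agonism in HEK 293T cells bearing a beta-lactamase gene under UAS control. Treatment lasted 16 hr at 37C; signal came from fluorescence of a FRET substrate.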

For test [2] the target is unchanged. In words: qHTS assay to identify small molecule antagonists of the progesterone receptor (PR) signaling pathway (AID 1346795; active means well fitted inhibition curve with a large enough effect in the signal ratio in the repeat runs, not every such curve was filed as active; the % refers to the signal ratio; further: potency means the concentration at half of the fitted maximal effect). A digest of the protocol:
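In HEK293T cells bearing the PR-UAS-bla reporter, compound effects on promegestone-driven (1 nM) beta-lactamase expression are assessed after 16 hr using a fluorescent FRET substrate incubated 2 hr at room temperature.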

Test [3] in a line: qHTS assay to identify small molecule antagonists of the progesterone receptor (PR) signaling pathway - cell viability counter screen (AID 1346798). Further: series mostly up to about 92 µM; nearly all actives have a fitted effect of over 50% in size. Put shortly: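 Following a 4 hr attachment, PR-UAS-bla HEK293T cells in charcoal-stripped FBS medium were exposed to compounds with R5020 for 16 hr; CellTiter-Glo was added and luminescence read after 30 min at room temperature.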

Test [4] is described as follows: qHTS assay to identify small molecule agonists of the progesterone receptor (PR) signaling pathway - cell viability counter screen (AID 1346799; calls by dose curve; further: nearly all actives have a fitted effect of over 45% in size). A digest of the protocol:
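Here, 3,000 PR-UAS-bla HEK293T cells per well were treated with compounds for 16 hr after a 6 hr preincubation at 37C and 5% CO2; cell viability is the CellTiter-Glo luminescence signal.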

Test [5] can be described thus: qHTS assay to identify small molecule antagonists of the TGF-beta/Smad signaling pathway - cell viability counter screen (AID 1346824). Further: nearly all actives have a fitted effect of over 50% in size. A digest of the protocol:
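Cytotoxicity counter-screen run in the same wells as the beta-lactamase Smad reporter read: CellTiter-Glo luminescence after 30 min at room temperature. HEK 293T SBE-bla cells had 5 hr compound exposure at 37 C with TGF-beta1 (0.25 ng/mL stock).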

Test [6] is described as follows: qHTS assay to identify small molecule agonists of the TGF-beta/Smad signaling pathway - cell viability counter screen (AID 1346829). Further: top concentration of the series differs between compounds; nearly all actives have a fitted effect of over 45% in size. Put shortly:
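CellTiter-Glo luminescence readout; SBE-bla HEK 293T cells, overnight plating, compound 5 hr at 37 C/5% CO2, then bla substrate 2 hr RT, then CellTiter-Glo 30 min RT.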

The nature of test [7]: qHTS assay to identify small molecule agonists of the TGF-beta/Smad signaling pathway (AID 1346859; active means well fitted activation curve with a large enough effect in the signal ratio in the repeat runs, not every such curve was filed as active; the % refers to the signal ratio; further: series mostly up to about 77 µM). Put shortly: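 Each well held 4,000 SBE-bla HEK 293T cells incubated overnight before compound addition; 5 hr later the cleavable FRET substrate went on for 2 hr at room temperature, and fluorescence was read at two emissions.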
Test [8] has as its target Thyrotropin-releasing hormone receptor (Homo sapiens) (UniProt P34981). In words: qHTS assay to identify small molecule antagonists of the thyrotropin-releasing hormone receptor (TRHR) signaling pathway (AID 1346877; active means well fitted inhibition curve with a large enough effect in the repeat runs, not every such curve was filed as active; further: series mostly up to about 51 µM). Put shortly:
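In this cell-based calcium flux format, HEK293 cells expressing TRHR received test compound for 5 min before the agonist TRH (1 nM final). Dye loading lasted 2 h at 37 °C.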

The target is the same in test [9]. Briefly: qHTS assay to identify small molecule agonists of the thyrotropin-releasing hormone receptor (TRHR) signaling pathway (AID 1346891; calls by dose curve; further: series mostly up to about 58 µM). A digest of the protocol: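 Screening of agonists relied on calcium signalling in HEK293 cells expressing human TRHR: dye loading 2 h at 37 °C preceded compound addition and a 3-min fluorescence time course.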
Test [10] can be described thus: Human pregnane X receptor (PXR) small molecule agonists, qHTS cell viability counter screen (AID 1346977). Further: nearly all actives have a fitted effect of over 50% in size. Put shortly:
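Tox21 qHTS format; PXR-Luc HepG2, 2,000/well, charcoal-stripped FBS 5%. Cpd exposure 24hr. Read: CellTiter-Fluor fluorescence, multiplexed with luciferase.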

Test [11] is described as follows: Caspase-3/7 induction in HepG2 cells by small molecules, qHTS assay (AID 1346978). Further: nearly all actives have a fitted effect of over 15% in size. Put shortly: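 Caspase-3/7 induction was measured by Caspase-Glo 3/7 luminescence (30 min, room temperature) after a 17 hr compound exposure of wild-type HepG2 cells seeded at 2,000 per well and pre-incubated 5 hr.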
Test [12] is described as follows: Caspase-3/7 induction in CHO-K1 cells by small molecules, qHTS cell viability counter screen (AID 1346979). Further: nearly all actives have a fitted effect of over 35% in size. Put shortly:
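CellTiter-Fluor viability check, qHTS format: wild-type CHO-K1, 16hr compound treatment, 1hr reagent incubation, fluorescence read.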

A short description of test [13]: Caspase-3/7 induction in CHO-K1 cells by small molecules, qHTS assay (AID 1346980). Further: nearly all actives have a fitted effect of over 15% in size. A digest of the protocol: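 Luminescent Caspase-Glo 3/7 read (30min, room temperature) quantified apoptosis induction. Cells were wild-type CHO-K1, treated with compound for 17hr at 37 C and 5% CO2.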
Test [14] in a line: Caspase-3/7 induction in HepG2 cells by small molecules, qHTS cell viability counter screen (AID 1346981). Further: series mostly up to about 92 µM; nearly all actives have a fitted effect of over 30% in size. A digest of the protocol:
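Counter screen for cytotoxicity: HepG2 exposed 16 hr to compounds, then CellTiter-Fluor viability signal (fluorescence, 1 hr reagent incubation).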

Test [15] addresses Nuclear receptor subfamily 1 group I member 2 (Homo sapiens) (UniProt O75469). Briefly: Human pregnane X receptor (PXR) small molecule agonists, qHTS assay (AID 1346982). Further: nearly all actives have a fitted effect of over 35% in size. Put shortly: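 Luminescence (ONE-Glo, 30 min RT) after 24 hr compound exposure of PXR-Luc HepG2 cells; cells rested 5 hr post-plating in 5% charcoal-stripped FBS medium.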
The target of test [16] is Cytochrome P450 2D6 (Homo sapiens) (UniProt P10635). In words: Cytochrome P450 Family 2 Subfamily D Member 6 (CYP2D6) small molecule antagonists: luciferase reporter qHTS assay (AID 1671196). Further: nearly all actives have a fitted effect of over 50% in size. Further: potency means the concentration at half of the fitted maximal effect. On activity change, negative = inhibition: series mostly up to about 120 µM. A digest of the protocol: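 Inhibition of CYP2D6 was gauged by loss of luminescence, since light produced tracks the luciferin generated from a proluciferin substrate. A 10 min room-temperature preincubation preceded 1 h NADPH-supported turnover.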
Sequence of Cytochrome P450 2D6 (Homo sapiens) (P10635 whole entry, looked up): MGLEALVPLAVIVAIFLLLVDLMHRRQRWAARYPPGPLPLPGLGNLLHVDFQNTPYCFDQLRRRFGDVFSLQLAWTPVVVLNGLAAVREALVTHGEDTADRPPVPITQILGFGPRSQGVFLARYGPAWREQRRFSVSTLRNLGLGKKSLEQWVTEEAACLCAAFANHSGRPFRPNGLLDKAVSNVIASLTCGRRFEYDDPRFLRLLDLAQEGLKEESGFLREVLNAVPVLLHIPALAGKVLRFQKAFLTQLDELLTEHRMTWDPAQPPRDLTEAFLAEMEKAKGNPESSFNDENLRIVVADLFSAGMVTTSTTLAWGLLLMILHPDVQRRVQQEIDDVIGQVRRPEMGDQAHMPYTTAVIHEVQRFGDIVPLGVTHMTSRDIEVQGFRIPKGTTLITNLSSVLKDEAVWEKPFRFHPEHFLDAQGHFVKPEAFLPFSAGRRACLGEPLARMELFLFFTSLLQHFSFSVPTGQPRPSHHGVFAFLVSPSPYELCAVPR

Test [17] has as its target Cytochrome P450 2C19 (Homo sapiens) (UniProt P33261). In words: Cytochrome P450 Family 2 Subfamily C Member 19 (CYP2C19) small molecule antagonists: luciferase reporter qHTS assay (AID 1671197). Further: nearly all actives have a fitted effect of over 65% in size. Further: potency means the concentration at half of the fitted maximal effect. On activity change, negative = inhibition: series mostly up to about 120 µM. Put shortly: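 Enzyme-substrate mix with proluciferin substrate (P450-Glo CYP2C19 system) preincubated with compounds 10 min at room temperature; NADPH regeneration solution added, 37C for 1 h; detection reagent stops reaction, luminescence read after 20 min. Ketoconazole positive control.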

In test [18] the target is Nuclear receptor subfamily 1 group I member 2 (Rattus norvegicus) (UniProt Q9R1A7). Briefly: Rat pregnane X receptor (rPXR) activation by small molecules, qHTS assay (AID 1346983). Further: nearly all actives have a fitted effect of over 20% in size. To be noted: rPXR luciferase reporter cells, One-Glo luminescence, 24 h; max activation: active compounds read high. A digest of the protocol:
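Luminescent readout (One-Glo luciferase, 30 min room temperature) followed 24 hr compound treatment at 37 C of rPXR cells plated 2,000 per well and preincubated 5hr; qHTS format with compounds delivered in DMSO.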

Test [19] concerns the target Nuclear receptor subfamily 1 group I member 2 (Homo sapiens) (UniProt O75469). In words: CYP3A4 induction through human pregnane X receptor (PXR) by small molecules, qHTS assay (AID 1346984). Further: nearly all actives have a fitted effect of over 40% in size. A digest of the protocol: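 DPX-2 reporter cells; 24h cpd, 37C; Luciferin-IPA 3uM final x3h; One-Glo 30 min RT; lumi read.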
On the % scale 0 is the no-effect control and ±100 the full control effect.

Sequence of Cytochrome P450 2C19 (Homo sapiens) (P33261 whole entry, looked up): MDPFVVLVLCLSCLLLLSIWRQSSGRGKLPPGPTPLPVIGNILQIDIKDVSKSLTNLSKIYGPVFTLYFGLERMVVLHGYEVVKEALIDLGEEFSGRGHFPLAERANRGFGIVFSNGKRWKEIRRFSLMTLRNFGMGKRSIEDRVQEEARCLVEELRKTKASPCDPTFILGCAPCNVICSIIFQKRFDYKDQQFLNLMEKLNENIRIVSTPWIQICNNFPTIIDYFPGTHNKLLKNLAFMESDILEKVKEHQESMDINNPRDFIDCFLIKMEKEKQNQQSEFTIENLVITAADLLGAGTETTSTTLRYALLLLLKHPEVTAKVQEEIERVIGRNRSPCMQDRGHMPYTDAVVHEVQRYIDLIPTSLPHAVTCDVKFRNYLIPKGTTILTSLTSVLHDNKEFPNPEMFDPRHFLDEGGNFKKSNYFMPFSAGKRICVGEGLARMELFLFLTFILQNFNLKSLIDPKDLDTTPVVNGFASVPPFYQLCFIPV
Sequence of Nuclear receptor subfamily 1 group I member 2 (Rattus norvegicus) (Q9R1A7 whole entry, looked up): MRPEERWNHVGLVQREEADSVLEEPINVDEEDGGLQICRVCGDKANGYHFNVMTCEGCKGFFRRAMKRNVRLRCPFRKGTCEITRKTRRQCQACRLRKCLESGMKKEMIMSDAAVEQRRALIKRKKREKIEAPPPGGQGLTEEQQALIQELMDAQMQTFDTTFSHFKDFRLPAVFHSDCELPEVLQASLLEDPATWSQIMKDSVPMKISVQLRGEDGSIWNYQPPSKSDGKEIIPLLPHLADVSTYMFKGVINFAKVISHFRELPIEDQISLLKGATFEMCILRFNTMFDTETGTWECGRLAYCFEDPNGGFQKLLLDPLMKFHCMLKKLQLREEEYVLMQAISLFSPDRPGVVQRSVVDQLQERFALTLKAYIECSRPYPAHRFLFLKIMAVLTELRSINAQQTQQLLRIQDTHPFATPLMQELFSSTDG
Sequence of Nuclear receptor subfamily 1 group I member 2 (Homo sapiens) (O75469 whole entry, looked up): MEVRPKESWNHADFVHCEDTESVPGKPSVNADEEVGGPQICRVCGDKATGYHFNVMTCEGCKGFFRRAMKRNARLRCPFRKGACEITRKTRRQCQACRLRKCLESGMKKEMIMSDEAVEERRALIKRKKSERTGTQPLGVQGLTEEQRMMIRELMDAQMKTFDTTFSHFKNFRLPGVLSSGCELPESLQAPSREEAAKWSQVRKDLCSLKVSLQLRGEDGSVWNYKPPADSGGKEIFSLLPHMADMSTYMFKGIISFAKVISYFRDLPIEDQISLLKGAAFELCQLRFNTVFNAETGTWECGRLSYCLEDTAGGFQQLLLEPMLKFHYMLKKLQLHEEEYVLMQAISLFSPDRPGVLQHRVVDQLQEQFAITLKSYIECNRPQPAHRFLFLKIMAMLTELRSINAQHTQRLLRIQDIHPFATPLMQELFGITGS
Sequence of Progesterone receptor (Homo sapiens) (P06401 whole entry, looked up): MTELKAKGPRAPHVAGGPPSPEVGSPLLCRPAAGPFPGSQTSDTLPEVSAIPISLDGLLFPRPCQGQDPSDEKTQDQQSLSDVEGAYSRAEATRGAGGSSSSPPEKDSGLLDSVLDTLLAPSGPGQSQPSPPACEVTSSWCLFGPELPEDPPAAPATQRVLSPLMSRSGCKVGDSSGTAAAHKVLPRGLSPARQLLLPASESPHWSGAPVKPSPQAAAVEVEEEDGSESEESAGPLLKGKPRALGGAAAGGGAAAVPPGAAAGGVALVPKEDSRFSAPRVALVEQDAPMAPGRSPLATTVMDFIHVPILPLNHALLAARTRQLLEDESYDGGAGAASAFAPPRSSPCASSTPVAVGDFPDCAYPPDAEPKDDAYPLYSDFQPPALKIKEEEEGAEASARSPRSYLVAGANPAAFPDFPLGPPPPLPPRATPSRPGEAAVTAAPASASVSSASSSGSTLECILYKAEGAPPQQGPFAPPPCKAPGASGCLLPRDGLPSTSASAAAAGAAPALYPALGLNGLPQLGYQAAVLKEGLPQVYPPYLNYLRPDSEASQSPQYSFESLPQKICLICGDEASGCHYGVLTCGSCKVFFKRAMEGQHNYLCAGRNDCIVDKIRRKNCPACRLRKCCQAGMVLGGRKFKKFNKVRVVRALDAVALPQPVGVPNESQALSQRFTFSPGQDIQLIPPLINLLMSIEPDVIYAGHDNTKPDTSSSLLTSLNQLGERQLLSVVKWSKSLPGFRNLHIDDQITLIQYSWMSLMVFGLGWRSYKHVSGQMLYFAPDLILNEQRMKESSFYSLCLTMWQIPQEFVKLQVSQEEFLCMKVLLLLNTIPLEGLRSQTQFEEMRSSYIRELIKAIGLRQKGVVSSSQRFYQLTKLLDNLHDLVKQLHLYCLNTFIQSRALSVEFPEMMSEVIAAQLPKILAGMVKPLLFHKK
Sequence of Thyrotropin-releasing hormone receptor (Homo sapiens) (P34981 whole entry, looked up): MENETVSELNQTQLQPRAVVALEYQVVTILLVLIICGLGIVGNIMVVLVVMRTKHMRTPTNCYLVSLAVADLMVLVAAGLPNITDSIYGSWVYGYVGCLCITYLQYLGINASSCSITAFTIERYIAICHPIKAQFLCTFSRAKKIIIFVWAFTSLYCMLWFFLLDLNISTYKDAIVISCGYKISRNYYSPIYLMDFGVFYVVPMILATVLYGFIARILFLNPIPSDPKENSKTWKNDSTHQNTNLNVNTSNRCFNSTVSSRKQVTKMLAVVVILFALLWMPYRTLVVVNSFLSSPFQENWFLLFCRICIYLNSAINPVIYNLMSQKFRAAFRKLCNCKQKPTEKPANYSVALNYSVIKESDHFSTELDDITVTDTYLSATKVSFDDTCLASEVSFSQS

With `CC/C(=C\C(=N/O)C(N)=O)C(C)[N+](=O)[O-]` (configuration not stated), the outcome in [1], in [7], in [8] and in [11] was inactive. Further, the Potency result in [2], in test [3], in test [4], in test [5], in [6] and in test [9] was “inactive” throughout. Moreover, the Potency entry in test [10], in test [12], in test [13], in test [14], in test [15] and in test [16] was “inactive” in each case. Moreover, the Potency entry in test [17] was “inactive”.
As for `C=C(C)C(=O)OCCN(C)C`, the result in test [1], in test [7] and in [8] was inactive. The Potency entry in test [2], in test [3], in [4], in test [5], in test [6] and in [9] was “inactive” throughout. Besides, the Potency entry in [10], in test [12], in test [13], in test [14], in test [15] and in [16] was “inactive” each time. Moreover, in test [17], the Potency is 36 µM (active).
For the compound `COc1ccccc1OC(=O)Oc1ccccc1OC`, the outcome in test [1], in [7], in [8] and in [11] was inactive. The Potency in test [2] was 26.6 µM (active); in [17], 9.77 µM (active). In addition, the Potency result in test [3], in test [4], in test [5], in test [6], in test [9] and in test [10] was “inactive” each time. Moreover, the Potency entry in test [12], in test [13], in test [14], in test [15] and in test [19] was “inactive” each time. Besides, in test [18], the max activation is -1.11%.
Turning to `Cc1ccc(C(=O)C(C)CN2CCCCC2)cc1` (configuration not stated), the compound was classed as inactive in test [1], in test [7], in [8] and in test [11]. Besides, the Potency entry in [2], in test [3], in [4], in test [5], in test [6] and in test [9] was “inactive” throughout. Further, the Potency result in test [10], in test [12], in test [13], in [14], in test [15] and in test [19] was “inactive” each time. The max activation in test [18] is -1.62%. In addition, the Potency is 0.977 µM (active) in [16] and 7.76 µM (active) in [17].
`CN1CCC[C@@H]1c1cccnc1`: the outcome in [1], in test [7], in test [8] and in [11] was inactive. The Potency result in [2], in test [3], in [4], in test [5], in [6] and in [9] was “inactive” throughout. The Potency entry in test [10], in [12], in [13], in [14], in test [15] and in [19] was “inactive” each time. Also, in [17], the Potency entry is “inactive”. Further, the max activation in test [18] is -0.0949%. In test [16], the Potency was 38.9 µM (active).
For `Cc1cc(NC(=O)C(=O)O)cc(C)c1Oc1ccc(O)c2c1CCC2`, the call in test [1], in test [7], in test [8] and in test [11] was inactive. For the same compound, the Potency entry in test [2], in test [3], in [4], in [5], in test [6] and in [9] was “inactive” throughout. Further, the Potency result in [10], in test [12], in test [13], in [14] and in [15] was “inactive” throughout. For the same compound, the Potency in [17] was 25.2 µM (active).
Consider `NCc1ccccc1`, for which the call in [1], in test [7], in test [8] and in [11] was inactive. Besides, the Potency entry in test [2], in test [3], in test [4], in test [5], in [6] and in test [9] was “inactive” throughout. For the same compound, the Potency entry in test [10], in test [12], in test [13], in test [14], in test [15] and in test [17] was “inactive” throughout. The Potency in test [16] was 31.7 µM (active).
In the case of `CCN(CCO)CCCC(C)Nc1ccnc2cc(Cl)ccc12` (configuration not stated), the activation in test [1] was -0.495% [at 8.39 µM]; in test [7], -1.21% [at 6.97 µM]; in [9] it was 0.0624% [at 5.23 µM]. Besides, the activity change, negative = inhibition in test [2] was 1.96% [at 8.39 µM]. Besides, the activity change, negative = cytotoxicity in test [3] was -13% [at 8.39 µM]; in [4], -10.8% [at 8.39 µM]; in [6], 2.66% [at 6.97 µM]; in test [10], 4.23% [at 8.39 µM]; in test [12] it was 0.797% [at 8.39 µM]; in test [14] it was 3.29% [at 8.39 µM]. The viability change, negative = cytotoxic in [5] is -17% [at 6.97 µM]. Further, in test [8], the activity, negative = inhibition is 0.0536% [at 4.65 µM]. The caspase activation in test [11] was 0.0326% [at 8.39 µM]. For the same compound, the caspase-3/7 activation in [13] was -0.893% [at 8.39 µM]. In [18], the max activation is -3.7%.
